The values below come from PubChem BioAssay AID777 (Sanford-Burnham Center for Chemical Genomics, 2007).

Molecules are shown by their SMILES. The campaign covered roughly 96,000 compounds. About 19,000 (20%) were called active. A selection follows. Unmarked numbers belong to inactive results.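 How the source made its calls: active means blocking of liver enzyme CYP2C9 beyond about 50% at 5 µM (limit read from the data); inactive means the rest.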

Chain of Cytochrome P450 2C9 (Homo sapiens) (P11712 whole entry, looked up): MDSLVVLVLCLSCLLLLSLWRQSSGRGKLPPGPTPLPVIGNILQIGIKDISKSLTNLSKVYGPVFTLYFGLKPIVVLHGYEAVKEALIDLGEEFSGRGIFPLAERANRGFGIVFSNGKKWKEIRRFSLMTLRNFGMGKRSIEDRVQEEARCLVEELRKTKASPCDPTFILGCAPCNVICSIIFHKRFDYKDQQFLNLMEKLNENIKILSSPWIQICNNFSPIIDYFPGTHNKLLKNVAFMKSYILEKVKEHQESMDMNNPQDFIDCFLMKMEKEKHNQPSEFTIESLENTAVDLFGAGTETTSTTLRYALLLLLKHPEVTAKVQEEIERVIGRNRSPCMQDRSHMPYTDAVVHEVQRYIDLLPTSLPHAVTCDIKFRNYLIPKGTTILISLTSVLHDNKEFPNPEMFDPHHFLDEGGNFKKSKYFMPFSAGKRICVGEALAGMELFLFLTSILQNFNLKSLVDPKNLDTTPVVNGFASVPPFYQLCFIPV

This assay concerns the target Cytochrome P450 2C9 (Homo sapiens) (UniProt P11712). The assay can be described thus: blockers of cytochrome P450 2C9 activity – biochemical, luminescence, ADME assay, primary screen (AID 777). As to conditions: CYP2C9 Supersomes, luciferin-H conversion, at 5 µM, stronger effect = higher value.
Regarding `CCCOc1ccccc1C(=O)NCCCC(=O)O`, the inhibition (as a rule, the change of the read-out against control, counted positive when it falls) was -8.2%.
The value for `COC(=O)c1c(-c2cccs2)csc1NC(=O)CSc1ncnc2sc(C)c(C)c12` was 76.2% (active).
In the case of `Cc1ccc(CNC(=O)CN2CCN(Cc3ccc(Cl)cc3)C2=O)cc1`, the inhibition is 17.5%.
The figure for `COc1ccc(CCN(Cc2cc3cccc(C)c3[nH]c2=O)C(=O)N2CCCC2)cc1OC` is 32.5%; for `COc1cc(-c2noc(C3CCCN(S(=O)(=O)c4cccc(Cl)c4)C3)n2)cc(OC)c1OC` (centres undefined) it is 85.3% (active); for `COc1cc(OC)cc(-c2cc3nc(C4CCN(C(=O)OC(C)(C)C)CC4)cc(=O)n3[nH]2)c1` it is -10.3%.
In the case of `COc1ccc(C)cc1NC(=O)c1[nH]c(C)c(C(C)=O)c1C`, the inhibition was 34%.
As to `O=C(C1CCCO1)N(Cc1ccccc1)c1ccccc1` (centres undefined), the inhibition was -4%.
For `COC(=O)c1ccc(CSc2nc3ccccc3c(=O)n2-c2cccc(OC)c2)o1`, the inhibition is 100% (active).
For `Cc1nc(SCC(=O)Nc2cc(C)on2)c2c(C)c(C)sc2n1`, the inhibition is 14%.
`Cc1oc(CC(C)C)c(CN2CCCC2)c1C(=O)O`: the inhibition is -18.2%.
The figure for `CSc1nnc(CNC(=O)c2ccccc2)n1-c1ccc(F)cc1` is -3.4%.
For `O=C(NCc1cccnc1)c1ccc(CS(=O)(=O)c2ccc(Br)cc2)o1`, the inhibition is 95.6% (active).
For `Cc1c(NC(=O)C(C)OC(=O)c2cc3c4ccccc4n(C)c3s2)c(=O)n(-c2ccccc2)n1C` (centres undefined), the inhibition is -4.5%.
The value for `Cc1cccc(-n2ncc3c(N4CCc5ccccc54)ncnc32)c1` was -9.6%.
As for `COc1ccccc1N(CC(=O)N1CCCCC1)S(=O)(=O)c1ccccc1`, the inhibition was 56.8% (active).
The figure for `COc1ccc(N(CC(=O)NC2CCCCCCC2)S(=O)(=O)c2c(C)nn(C)c2C)cc1` is 40.5%; for `COC(=O)Cc1cc(=O)oc2c(C)c(O)ccc12` it is -19.4%.
`Cc1ccc2c(CSc3nncs3)cc(=O)oc2c1`: the inhibition is 67% (active).
Regarding `O=C(NNC(=O)c1cccnc1)Nc1ccccc1`, the inhibition is -10.1%.
Take `Cc1ccc(-n2c(C)cc(/C=N/Nc3ccc([N+](=O)[O-])cn3)c2C)c(C)c1`: the inhibition is 13.3%.
For the compound `O=c1[nH]nc(CSCc2ccccc2Cl)[nH]1`, the inhibition is -20.8%.
The figure for `COc1ccc(S(=O)(=O)N2CCCC(C(=O)Nc3ccc(NC(=O)c4ccccn4)cc3)C2)cc1` (centres undefined) is -18.5%; for `COCc1cc(C)nc2sc3c(=O)n(-c4cccc5ccccc45)nnc3c12` it is 26.8%.
With `COC(=O)c1cn(CC(=O)NCc2cccs2)c2ccccc12`, the inhibition was 23.2%.
Regarding `Cc1ccc(SCC(=O)NC(=O)NCc2ccco2)c(C)c1`, the inhibition is 30%.
Regarding `NNC(=O)C1CCCn2c1nc1sc3c(c1c2=O)CCCC3` (centres undefined), the inhibition was 21.6%.
Turning to `CS(=O)(=O)N1CCN(c2cccc(Cl)n2)CC1`, the inhibition was 19.9%.
`COc1cc(NS(=O)(=O)c2ccc(N=Cc3c(C)[nH]n(-c4ccccc4)c3=O)cc2)nc(OC)n1`: the inhibition is -9.3%.
